TDP1 cell noCPT – qHTS for Inhibitors of human tyrosyl-DNA phosphodiesterase 1 (TDP1): qHTS in cells in absence of CPT; DT40 Tdp1-/- hTDP1 cells, no CPT, ATP luminescence, 48 h; Potency, µM (series often up to 46.2 µM), inactives show at the top dose activity change, negative = growth inhibition, most hits filed as inhibitors; 420,000 compounds, 15% hits; further: nearly all actives have a fitted effect of over 55% in size
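Growth of hTDP1-complemented DT40 Tdp1-knockout cells is measured by ATP luminescence after at least 48 hr compound exposure at 37 °C, with DMSO substituting for the 20 nM CPT used in the parallel screen.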
DT40 TDP1 CPT – DT40-hTDP1 cell growth loss with CPT | chicken DT40 Tdp1-/-;hTDP1 cells + 20 nM CPT, ATP luminescence, 48 h | Potency, µM (titrated, usually from 46.2 µM), without a hit: top-dose activity change, negative = growth inhibition, hits mostly inhibitors | 420,000 compounds, 12% hits | AID 686979; further: nearly all actives have a fitted effect of over 55% in size
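Chicken DT40 Tdp1-/- cells complemented with human TDP1, 400 cells/well, exposed to compounds plus 20 nM camptothecin for at least 48 h at 37 C; viability read as ATP content by CellTiter-Glo luminescence.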
ELG1 repair inh – blocks ELG1-dependent DNA repair in HEK293T cells | HEK293T ELG1-luciferase reporter, luminescence, 16 h; DNA damage induced by 5-fluorouridine | Potency, µM (doses to about 46.1 µM), for the others: at the highest dose activity change, negative = inhibition, usual class: inhibitors | 330,000 compounds, 2.3% hits | AID 504467; further: nearly all actives have a fitted effect of over 55% in size
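Cells (2,000 per well) received 5-fluorouridine plus test compound or DMSO and were incubated 16 hr at 37 °C, 5% CO2. Luciferase activity was read by luminescence 30 min after ONE-Glo addition; signal suppression marked inhibition of damage-induced ELG1 function.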
VP16 counter – counter-screen for ROR gamma inhibitors: Gal4-VP16 reporter; Drosophila S2 Gal4-VP16 UAS-luciferase, luminescence, 20 h; Potency, µM (highest dose often 53.6 µM), for the others: at the highest dose activity, negative = inhibition, hits mostly inhibitors; 310,000 compounds, 3.5% hits;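 further: Gal4-VP16 expression switched on by copper sulfate through the metallothionein promoter; nearly all actives have a fitted effect of over 50% in size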
ALOX12 inh – ALOX12 (human) lipoxygenase inhibition; P18054; purified 12hLO, xylenol orange hydroperoxide absorbance; Potency, µM (series often up to 108 µM), for the others: at the top dose activity change, negative = inhibition, most hits filed as inhibitors; 580,000 compounds, 1.1% hits
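Purified human 12hLO (150 nM final) in 25 mM Hepes, 0.01% Triton X-100, pH 7.0 was preincubated 15 min at room temperature with compound. Then 40 uM arachidonic acid was added, 30 min. Hydroperoxide was read by Fe-XO absorbance ratio 573/405 nm.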
RORgamma inh – inhibitors of mouse ROR gamma transcriptional activity | 310,000 compounds, 5.4% hits | AID 2551 | P51450 | Potency, µM (doses to about 53.6 µM), for the others: at the highest dose activity change, negative = inhibition, actives largely listed as inhibitors | Drosophila S2 Gal4-RORgamma UAS-luciferase reporter, 20 h; further: nearly all actives have a fitted effect of over 60% in size
Target sequence (P51450 whole entry, looked up, the tested form may be a part): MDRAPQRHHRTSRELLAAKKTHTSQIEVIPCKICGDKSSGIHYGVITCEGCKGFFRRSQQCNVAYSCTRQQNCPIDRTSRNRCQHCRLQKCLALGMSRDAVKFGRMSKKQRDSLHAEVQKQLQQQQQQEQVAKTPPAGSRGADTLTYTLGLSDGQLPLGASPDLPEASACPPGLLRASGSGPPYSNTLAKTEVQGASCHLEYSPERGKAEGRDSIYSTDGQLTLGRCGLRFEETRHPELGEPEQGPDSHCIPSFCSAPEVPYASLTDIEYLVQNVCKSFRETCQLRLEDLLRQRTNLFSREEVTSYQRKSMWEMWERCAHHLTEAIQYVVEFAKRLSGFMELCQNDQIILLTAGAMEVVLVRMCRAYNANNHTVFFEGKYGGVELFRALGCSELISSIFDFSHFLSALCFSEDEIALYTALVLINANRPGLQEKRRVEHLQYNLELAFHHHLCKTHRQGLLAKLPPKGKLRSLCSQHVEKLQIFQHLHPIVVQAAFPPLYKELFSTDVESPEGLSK
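Read-out: Photinus luciferase luminescence; inhibitors lower reporter signal. Insect Schneider cells with Gal4-ROR gamma fusion under metallothionein promoter, UAS reporter; 700 uM final copper sulfate induction, 20 hr, ambient temperature.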
* marks the source's active call; other numbers are inactive results; [ ] = remark or other dose. Sampled rows, rich in hits. Any-hit rate of the full collection: about 15%. The call rests on the fitted dose curve; in most records, active means well fitted curve in the direction sought with a large enough effect; inconclusive means small, poorly fitted or top-dose-only effect, or another doubt; inactive means no such curve, though single readings can be large; an effect the other way counts as inactive or inconclusive. On the % scale 0 is the no-effect control and ±100 the full control effect; potency means the concentration at half of the fitted maximal effect.

CCc1ccc(NC(=S)NCc2ccccc2)cc1 was read as TDP1 cell noCPT 14%, DT40 TDP1 CPT 2%, ELG1 repair inh inconclusive, VP16 counter inconclusive, ALOX12 inh 245% and RORgamma inh 2.2µM*.
CNC(=O)NC(=O)C(C)OC(=O)CCCc1nc2ccccc2s1 (stereo not given) was read as TDP1 cell noCPT -24%, DT40 TDP1 CPT 0%, ELG1 repair inh 10%, VP16 counter -23%, ALOX12 inh 7% and RORgamma inh -34%.
Screening O=C(NC(c1ccccc1)c1ccccn1)C1CCN(CC(F)(F)F)CC1 (stereo not given) returned ALOX12 inh -23%.
Screening COc1cc(NC(=O)CSc2ncnc3sc4c(c23)CCC(C)C4)c(C(=O)O)cc1OC (stereo not given) returned TDP1 cell noCPT -14%, DT40 TDP1 CPT -1%, ELG1 repair inh 1%, VP16 counter inconclusive, ALOX12 inh -17% and RORgamma inh 11µM*.
Screening Nc1ncnc(Sc2ccc(Cl)cc2)c1[N+](=O)[O-] returned TDP1 cell noCPT 5.8µM*, DT40 TDP1 CPT 4.6µM*, ELG1 repair inh inconclusive, VP16 counter 6%, ALOX12 inh -16% and RORgamma inh -40%.
For COc1ccc(/C=C/C(=O)c2cc(F)ccc2OC(=O)c2ccccc2)cc1OC the results were TDP1 cell noCPT 0.41µM*, DT40 TDP1 CPT 0.41µM* and ALOX12 inh 13%.
COc1ccc(C(=O)/C=C/c2ccccc2F)c(OC(=O)c2ccccc2C)c1 was read as ALOX12 inh -17%.
`COC(=O)c1ccc(C)c(NC(=O)CCSc2ccc(Cl)cc2)c1` gave TDP1 cell noCPT -2%, DT40 TDP1 CPT 1%, ELG1 repair inh inconclusive, VP16 counter -8%, ALOX12 inh 18% and RORgamma inh -1%.
Screening O=C(CN1CCN(C(=O)c2nn(Cc3ccccc3)c(=O)c3ccccc23)CC1)N1CCOCC1 returned ALOX12 inh -1%.
`CCOc1ccc(CN(C)C(C)C(=O)NCc2ccccc2)cc1` (stereo not given) gave TDP1 cell noCPT inconclusive, DT40 TDP1 CPT inconclusive, ELG1 repair inh -5%, VP16 counter 2%, ALOX12 inh -10% and RORgamma inh -20%.
For Cc1sc2ncnc(N3CCC(C(=O)Nc4cc(Cl)ccc4Cl)CC3)c2c1C the results were TDP1 cell noCPT inconclusive, DT40 TDP1 CPT inconclusive, ELG1 repair inh inconclusive and ALOX12 inh 0%.
For CN1C(=O)C(c2ccccc2)CC12CCN(C(=O)C1CCC(O)CC1)CC2 (stereo not given) the results were ALOX12 inh 40%.
`CCOC(=O)c1c(NC(=O)c2ccccc2N(C)S(=O)(=O)c2ccccc2)sc2c1CCCC2` gave TDP1 cell noCPT 21µM*, DT40 TDP1 CPT inconclusive, ELG1 repair inh inconclusive, VP16 counter -13%, ALOX12 inh -2% and RORgamma inh 9%.
For COc1ccc(C(C)=O)cc1CSc1nnc(C)n1-c1ccccc1 the results were TDP1 cell noCPT -105%, DT40 TDP1 CPT -14%, ELG1 repair inh 5%, VP16 counter 13%, ALOX12 inh -12% and RORgamma inh 0%.
`Cc1nc2ccccc2c(=O)n1/N=C/c1c(O)ccc2oc3c(c12)CCCC3` gave TDP1 cell noCPT 18µM*, DT40 TDP1 CPT 21µM*, ELG1 repair inh inconclusive, VP16 counter inconclusive, ALOX12 inh inconclusive and RORgamma inh inconclusive.
`COC(CN(C(=O)CCl)C(C(=O)NC1CCCCC1)c1ccc(Cl)cc1)OC` (stereo not given) gave TDP1 cell noCPT 3.3µM*, DT40 TDP1 CPT 5.2µM*, ELG1 repair inh 0%, VP16 counter -4%, ALOX12 inh -26% and RORgamma inh 1%.
Nc1nonc1-n1nnc(C(=O)N/N=C/c2cccnc2)c1CSc1ccccc1 was read as TDP1 cell noCPT -3%, DT40 TDP1 CPT 3%, ELG1 repair inh -2%, VP16 counter -2%, ALOX12 inh 9% and RORgamma inh 19%.
For COCCNC(=O)c1ccc(-c2ccc(OC)cc2C)c2ccoc12 the results were TDP1 cell noCPT inconclusive, DT40 TDP1 CPT inconclusive and ALOX12 inh 19%.
Screening Cc1ccccc1S(=O)(=O)Cc1ccc(C(=O)N2CCN(c3ncccn3)CC2)o1 returned TDP1 cell noCPT inconclusive, DT40 TDP1 CPT -23%, ELG1 repair inh inconclusive, VP16 counter 0%, ALOX12 inh -1% and RORgamma inh -19%.
`N#Cc1c2nc3ccccc3nc2n2cc(NC(=O)c3ccc(F)cc3)ccc12` gave TDP1 cell noCPT 4.6µM*, DT40 TDP1 CPT 4.1µM*, ELG1 repair inh 6%, VP16 counter 5%, ALOX12 inh 40µM* and RORgamma inh -3%.
For O=C(c1ccccc1)N1CCC(c2nn(-c3ccc(F)cc3)c(=O)[nH]2)CC1 the results were ALOX12 inh 35%.
For N#CC1=C(c2ccccc2)C(O)(c2ccccc2)NC1=O (stereo not given) the results were ALOX12 inh 4%.
Screening CCOc1ccccc1NC(=O)c1cn(C2CCCCC2)c(=O)c2c1c1ccccc1n2C returned TDP1 cell noCPT inconclusive, DT40 TDP1 CPT inconclusive and ALOX12 inh -12%.
O=C(c1ccccc1O)N1N=C(c2ccccc2)CC1(O)C(F)(F)F (stereo not given) was read as TDP1 cell noCPT 2%, DT40 TDP1 CPT -21%, ELG1 repair inh inconclusive, VP16 counter inconclusive, ALOX12 inh -2% and RORgamma inh 8.9µM*.
For CCn1c(C)[n+](Cc2ccccc2)c2ccc(Cl)cc21 the results were TDP1 cell noCPT 12µM*, DT40 TDP1 CPT 10µM*, ELG1 repair inh 15µM*, VP16 counter 10%, ALOX12 inh inconclusive and RORgamma inh -1%.
CCCCCCNC(=O)N[C@@H](C(=O)NCCC[C@H]1CN2C(=NC[C@@H]2Cc2ccccc2)N1CCc1cccc(OC)c1)C(C)C was read as TDP1 cell noCPT 4.6µM*, DT40 TDP1 CPT 4.1µM*, ELG1 repair inh inconclusive, VP16 counter -1% and RORgamma inh 14%.
Cc1ccc(N2C(=O)CC(Sc3ccccc3C(=O)O)C2=O)cc1C (stereo not given) was read as TDP1 cell noCPT 12µM*, DT40 TDP1 CPT 4.1µM*, ELG1 repair inh 0%, VP16 counter inconclusive, ALOX12 inh 11% and RORgamma inh inconclusive.
Screening CCN(CC(=O)Nc1ccccc1C(F)(F)F)C(=O)c1ccccc1Cc1ccccc1 returned TDP1 cell noCPT 21µM*, DT40 TDP1 CPT inconclusive, ELG1 repair inh -7% and ALOX12 inh 0%.
For CCCn1c(SCC(=O)c2cc(OC)ccc2OC)nnc1C(C)C the results were TDP1 cell noCPT inconclusive, DT40 TDP1 CPT 16µM*, ELG1 repair inh 5%, VP16 counter -1%, ALOX12 inh inconclusive and RORgamma inh -4%.

Source: PubChem BioAssay (National Center for Advancing Translational Sciences (NCATS))
